Screens deposited in PubChem BioAssay by The Scripps Research Institute Molecular Screening Center.
Shown are actives, neighbours in structure and some others; about 4.1% of the full set was active somewhere.
DAX1 inh-1 – DAX1 (NR0B1) inhibitors on StAR promoter, primary screen, cell-based, luminescence, SF-1 (NR5A1), full-length DAX-1; HEK293T StAR-luciferase reporter, SF-1/DAX-1 repression relief; inhibition, % at 6.8 µM; 370,000 compounds, 1.1% hits; AID 652010, 2013;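 active = inhibition above the mean over all tested compounds plus 3 SD, cut at about 3.6% in these data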;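 also: 0% = DAX-1 cells with DMSO and 100% = cells lacking DAX-1 with DMSO; higher inhibition means more luminescence from relief of DAX-1 repression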
ssDAF-12 act – S. stercoralis DAF-12 nuclear receptor activators, primary screen, cell-based, luminescence, HEK293, GRIP1 co-expression, lit1-tk-luc | Nuclear hormone receptor DAF-12 (Strongyloides stercoralis) | HEK293 ssDAF-12/GRIP1 lit1-tk-luc reporter; % of 3 µM dafachronic acid response | activation, % at 6.8 µM | 370,000 compounds, 1% hits | AID 652126, 2013;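 active = activation above the mean over all tested compounds plus 3 SD, cut at about 0.9% in these data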;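 also: 0% = DMSO-only wells and 100% = 3 µM delta7-dafachronic acid wells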
DAX1 inh-2 – DAX1 (NR0B1) inhibitors, primary screen, cell-based, HEK293, Gal4-DAX1, luciferase luminescence. Nuclear receptor subfamily 0 group B member 1 (Homo sapiens), P51843. HEK293 Gal4-DAX1 luciferase reporter. inhibition, % at 6.75 µM. 340,000 compounds, 0.99% hits;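 active = inhibition above the mean over all tested compounds plus 3 SD, cut at about 4.2% in these data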;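 also: 0% = DAX1-transfected cells with DMSO and 100% = empty-vector control cells with DMSO; inhibition shows as a rise in luminescence from relieved DAX1 repression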
Target sequence (P51843 207-470 limits assumed): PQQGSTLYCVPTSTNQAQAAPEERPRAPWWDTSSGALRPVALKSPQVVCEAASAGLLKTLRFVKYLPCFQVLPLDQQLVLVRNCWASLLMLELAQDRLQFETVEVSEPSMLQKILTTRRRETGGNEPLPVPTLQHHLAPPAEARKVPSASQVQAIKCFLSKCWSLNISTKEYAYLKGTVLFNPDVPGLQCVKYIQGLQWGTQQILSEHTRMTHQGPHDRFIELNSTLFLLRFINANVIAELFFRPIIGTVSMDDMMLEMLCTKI
hcDAF12 agonist – H. contortus DAF-12 nuclear receptor activators, primary screen, cell-based, luminescence, HEK293, lit1-tk-luc reporter; HEK293 hcDAF-12 lit1-tk-luc reporter; 0% DMSO, 100% Δ7-dafachronic acid; activation, % at 6.8 µM; 370,000 compounds, 1.4% hits; AID 652067, 2013;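 active = activation above the mean of all tested compounds plus 3 SD, cut at about 5.5% in these data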;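 also: 100% = response to 3 µM Δ7-dafachronic acid high control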
hgDAF-12 ag – H. glycines DAF-12 receptor agonists, primary screen, cell-based, luminescence, HEK293, GAL4 fusion, UAS-luciferase | HEK293 GAL4-hgDAF12 UAS-luciferase reporter, agonist luminescence; normalized to butyrate control | activation, % at 6.8 µM | 370,000 compounds, 1.8% hits | AID 687014, 2013;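 active = activation above a cutoff set at the mean of all screened compounds plus 3 SD, cut at about 10% in these data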;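 also: 0% = DMSO wells and 100% = sodium butyrate wells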
The depositor's hits bear a star.

Results for N#CCCn1cc(C=O)c(-c2cccs2)n1 ?
DAX1 inh-1: -1.6; ssDAF-12 act: -1.5; DAX1 inh-2: -0.3; hcDAF12 agonist: -2.4; hgDAF-12 ag: -1.8

Results for COc1ccc(S[C@]2(C(=O)N3CCOCC3)CC(=O)N(c3ccccc3)[C@@H]2c2ccc(OC)cc2)cc1 ?
DAX1 inh-1: -1.4; ssDAF-12 act: -1.0; hcDAF12 agonist: -1.2; hgDAF-12 ag: 1.8

How did COc1ccc2[nH]c(=O)c(CNc3ccccc3OC)cc2c1 do in these assays?
DAX1 inh-1: 0.3; ssDAF-12 act: -0.6; DAX1 inh-2: 4.5*; hcDAF12 agonist: 2.7; hgDAF-12 ag: -1.0

How did COc1ccc(C(C#N)N2N=C(C)CC2c2ccccc2)cc1OC (configuration not stated) do in these assays?
DAX1 inh-1: -0.1; ssDAF-12 act: -0.3; DAX1 inh-2: -0.5; hcDAF12 agonist: 0.4; hgDAF-12 ag: -2.0

What do the screens show for `O=C1CSC(c2cccnc2)N1CC1CC1` (configuration not stated)?
DAX1 inh-1: -0.6; ssDAF-12 act: -0.2; DAX1 inh-2: 4.8*; hcDAF12 agonist: 0.2; hgDAF-12 ag: 1.4

Results for COC(=O)c1sccc1NC(=O)c1csc(C)c1 ?
DAX1 inh-1: -1.2; ssDAF-12 act: 1.0*; DAX1 inh-2: -0.4; hcDAF12 agonist: 3.3; hgDAF-12 ag: 0.5

How did O=C(c1ccco1)N(Cc1ccc(Cl)cc1)Cc1ccco1 do in these assays?
DAX1 inh-1: -2.0; ssDAF-12 act: -0.2; DAX1 inh-2: -0.2; hcDAF12 agonist: 5.7*; hgDAF-12 ag: 2.7

How did COc1ccccc1NC(=O)CC1SC(=N)N(c2ccccc2)C1=O (configuration not stated) do in these assays?
DAX1 inh-1: -0.2; ssDAF-12 act: -1.6; DAX1 inh-2: 1.1; hcDAF12 agonist: 1.5; hgDAF-12 ag: -0.3

How did O=C(CSc1ccc2nnc(-c3ccccn3)n2n1)N1CCN(c2ccccc2)CC1 do in these assays?
DAX1 inh-1: -0.1; ssDAF-12 act: -0.9; DAX1 inh-2: -1.1; hcDAF12 agonist: 0.0; hgDAF-12 ag: -4.7

What do the screens show for `CC(Sc1ccccc1)C(=O)NN=C1CCCCCCC1` (configuration not stated)?
DAX1 inh-1: -0.4; ssDAF-12 act: -1.2; DAX1 inh-2: -0.5; hcDAF12 agonist: -0.6; hgDAF-12 ag: 0.2

Results for Cc1ccc2nc(/C(C#N)=C/c3ccccc3C(=O)O)[nH]c2c1 ?
DAX1 inh-1: 0.0; ssDAF-12 act: 1.0*; DAX1 inh-2: 8.4*; hcDAF12 agonist: 4.4; hgDAF-12 ag: 4.9

Results for Cn1c(-c2ccccc2F)cc2onc(-c3ccccc3)c2c1=O ?
DAX1 inh-1: 5.0*; ssDAF-12 act: -0.1; DAX1 inh-2: 5.5*; hcDAF12 agonist: 4.3; hgDAF-12 ag: 12.3*

How did COc1ccc(Cc2nnc(SCC(=O)c3ccc(OC)cc3)o2)cc1 do in these assays?
DAX1 inh-1: -1.0; ssDAF-12 act: -0.9; DAX1 inh-2: -0.6; hcDAF12 agonist: -3.4; hgDAF-12 ag: -1.5

Results for NC(=O)c1c(NC(=O)c2ccccc2F)sc2c1CCC2 ?
DAX1 inh-2: 1.6

Results for CCN(CC)C(=O)CCc1nnc(Cc2cccc(C(F)(F)F)c2)o1 ?
DAX1 inh-1: 0.9; ssDAF-12 act: 0.9; DAX1 inh-2: 1.5; hcDAF12 agonist: 2.4; hgDAF-12 ag: 13.2*

What do the screens show for `Cc1cc(C)nc(N/N=C/c2ccc(Cl)cc2)n1`?
DAX1 inh-1: 0.0; ssDAF-12 act: -1.0; DAX1 inh-2: 5.0*; hcDAF12 agonist: 0.2; hgDAF-12 ag: 2.1

How did CC(Cc1ccccc1)Nc1ncnc2c1ncn2C1OC(CO)C(O)C1O (configuration not stated) do in these assays?
DAX1 inh-1: 1.4; ssDAF-12 act: -1.3; DAX1 inh-2: -0.3; hcDAF12 agonist: -3.4; hgDAF-12 ag: -3.9

What do the screens show for `Cc1ccc(S(=O)(=O)NC2c3cccc4cccc(c34)C2Sc2nncn2C)cc1` (configuration not stated)?
DAX1 inh-1: -0.3; ssDAF-12 act: -0.1; DAX1 inh-2: -1.7; hcDAF12 agonist: 1.1; hgDAF-12 ag: -1.4

How did CCC1CCC/C1=N\NC(=O)c1ccccc1C (configuration not stated) do in these assays?
DAX1 inh-1: 0.2; ssDAF-12 act: 0.1; DAX1 inh-2: 5.3*; hcDAF12 agonist: 2.4; hgDAF-12 ag: 4.6

How did COC(=O)C(Cc1ccccc1)NC(=O)c1ccc(C)cc1 (configuration not stated) do in these assays?
DAX1 inh-1: -0.4; ssDAF-12 act: 1.3*; DAX1 inh-2: -0.5; hcDAF12 agonist: 0.5; hgDAF-12 ag: 7.1

What do the screens show for `Cc1ccc(C(=O)n2nc(-c3ccccc3)nc2NCc2ccco2)cc1`?
DAX1 inh-1: 0.8; ssDAF-12 act: -1.3; DAX1 inh-2: -0.2; hcDAF12 agonist: -0.5; hgDAF-12 ag: 0.9

Results for c1ccc2oc(-c3ccn[nH]3)cc2c1 ?
DAX1 inh-1: 1.5; ssDAF-12 act: -0.7; DAX1 inh-2: 5.9*; hcDAF12 agonist: 4.5; hgDAF-12 ag: 5.7

How did O=C(COc1ccc(C2SCCS2)cc1)NNC(=O)C(Cl)Cl do in these assays?
DAX1 inh-1: 0.2; ssDAF-12 act: 0.1; DAX1 inh-2: 5.9*; hcDAF12 agonist: 0.1; hgDAF-12 ag: 1.2

What do the screens show for `O=C(C(=O)N1CCOCC1)c1cn(CC(=O)N2CCc3ccccc3C2)c2ccccc12`?
DAX1 inh-1: -1.0; ssDAF-12 act: -1.8; DAX1 inh-2: 0.7; hcDAF12 agonist: 1.2; hgDAF-12 ag: -2.2

What do the screens show for `Cc1cccc(N2CCN(C(=S)c3ccc4c(c3)OCO4)CC2)c1`?
DAX1 inh-1: -3.1; ssDAF-12 act: -1.2; DAX1 inh-2: -3.9; hcDAF12 agonist: -0.8; hgDAF-12 ag: 3.9

What do the screens show for `COc1ccc(/C=C2\N=C(C)OC2=O)cc1[N+](=O)[O-]`?
DAX1 inh-1: -0.1; ssDAF-12 act: -0.1; DAX1 inh-2: 0.5; hcDAF12 agonist: 1.2; hgDAF-12 ag: -0.1

What do the screens show for `COC(=O)[C@]1(C)N[C@H](CN(C)C(C)=O)[C@@H]2C(=O)N(Cc3ccccc3)C(=O)[C@@H]21`?
DAX1 inh-1: 0.5; ssDAF-12 act: 3.7*; DAX1 inh-2: 0.1; hcDAF12 agonist: -0.3; hgDAF-12 ag: -1.4
